From PubChem BioAssay (NCI)
This is part of a sample that, as a whole, favours compounds with a hit. Of some 79,000 tested, about 15% had one in any assay. Activity calls are given as the source filed them. Cut-off read from the data, not from the text of the source: active = growth inhibition above about 70%; inactive = the rest.

What was measured:
[1] = NCI Yeast Anticancer Drug Screen. Data for the rad52 strain (AID 147);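 note: 0% = growth of vehicle-treated control cultures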; conditions: S. cerevisiae rad52 mutant growth inhibition, active compounds read high
How it was run: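 Screen used a yeast mutant impaired in DNA repair. After compound exposure, growth was measured. Values reflect inhibition compared with vehicle-treated cells.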

[2] = NCI Yeast Anticancer Drug Screen. Data for the wt1 strain (AID 149);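 note: 0% = growth of vehicle-treated wt1 cultures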; conditions: S. cerevisiae wt1 strain (SPY 50644) growth inhibition, active compounds read high
How it was run: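 Measured: growth of wt1 yeast under compound versus vehicle treatment, reported as inhibition.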

[3] = NCI Yeast Anticancer Drug Screen. Data for the rad50EPP+ strain (AID 151);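 note: 0% = growth of vehicle-treated control cultures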; conditions: S. cerevisiae rad50 mutant strain, active compounds read high
How it was run: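 Exposing the rad50EPP+ strain to each compound, growth was compared with vehicle-only cultures to give inhibition.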

[4] = NCI Yeast Anticancer Drug Screen. Data for the mgt1 strain (AID 153); conditions: S. cerevisiae mgt1 mutant growth inhibition, active compounds read high
How it was run: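 Genetically defined yeast (mgt1) treated with compound; inhibition of growth expressed against vehicle-treated controls.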

[5] = NCI Yeast Anticancer Drug Screen. Data for the rad50 strain (AID 155);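 note: 0% = growth of vehicle-only cultures of the same strain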; conditions: S. cerevisiae rad50 strain growth inhibition, active compounds read high
How it was run: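 Growth of the mutant yeast was measured after compound exposure and referenced to vehicle-treated cultures.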

[6] = NCI Yeast Anticancer Drug Screen. Data for the mec2-1 strain (AID 157); conditions: S. cerevisiae mec2-1 strain, active compounds read high
How it was run: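 Readout is yeast growth inhibition, normalised to vehicle-treated controls, in the mec2-1 strain exposed to compound.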

[7] = NCI Yeast Anticancer Drug Screen. Data for the rad14 strain (AID 159);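 note: 0% = growth of vehicle-treated control cultures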; conditions: S. cerevisiae rad14 strain growth inhibition, active compounds read high
How it was run: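 Here, inhibition of yeast growth was measured after compound exposure, using a strain with a genetic defect in DNA damage repair and vehicle-treated cultures as the reference.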

[8] = NCI Yeast Anticancer Drug Screen. Data for the sgs1 mgt1 strain (AID 161);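 note: 0% = growth of cultures given vehicle only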; conditions: S. cerevisiae sgs1 mgt1 strain, active compounds read high
How it was run: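 This yeast growth screen uses a strain with defined DNA-repair lesions; compound-treated growth is compared with vehicle-treated growth.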

[9] = NCI Yeast Anticancer Drug Screen. Data for the CLN2oe strain (AID 163);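 note: 0% = growth of vehicle-only control cultures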; conditions: S. cerevisiae CLN2oe strain, active compounds read high
How it was run: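 Values reflect how much compound exposure reduced yeast growth, referenced to vehicle-exposed cells. Assay organism is a strain with a defined genetic change affecting cell-cycle control.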

[10] = NCI Yeast Anticancer Drug Screen. Data for the cln2 rad14 strain (AID 165);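 note: 0% = growth equal to vehicle treated cultures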; conditions: S. cerevisiae cln2 rad14 strain, active compounds read high
How it was run: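 Relative to vehicle controls, growth inhibition of compound-treated cln2 rad14 yeast was recorded.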

[11] = NCI Yeast Anticancer Drug Screen. Data for the bub3 strain (AID 167); conditions: S. cerevisiae bub3 mutant strain, active compounds read high
How it was run: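 Whole-cell yeast assay. The mutant strain was incubated with compounds, and growth inhibition was determined by comparison with vehicle-treated cells.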

[12] = NCI Yeast Anticancer Drug Screen. Data for the wt2 strain (AID 169);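 note: 0% = growth of vehicle-treated yeast cultures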; conditions: S. cerevisiae wt2 strain growth inhibition, active compounds read high
How it was run: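 Values express reduction in yeast growth under compound treatment, referenced to vehicle-treated cells.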

[13] = NCI Yeast Anticancer Drug Screen. Data for the mlh1 strain (AID 171);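 note: 0% = growth of vehicle-treated control cultures of the same strain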; conditions: S. cerevisiae mlh1 strain growth inhibition, active compounds read high
How it was run: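 Steps: expose the defined-mutant yeast strain to compound; expose a parallel culture to vehicle; measure growth; express compound effect as inhibition relative to the vehicle culture.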

[14] = NCI Yeast Anticancer Drug Screen. Data for the sgs1 strain (AID 173);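 note: 0% = growth of vehicle-only control cultures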; conditions: S. cerevisiae sgs1 mutant, active compounds read high
How it was run: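 Treat defined-mutant yeast with compound; measure growth; calculate inhibition relative to vehicle-treated cells.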

[15] = NCI Yeast Anticancer Drug Screen. Data for the mlh1 rad18 strain (AID 175); conditions: S. cerevisiae mlh1 rad18 strain growth inhibition, active compounds read high
How it was run: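 Test agents were incubated with a yeast strain of defined genotype (DNA damage repair defect). Inhibition of growth was derived by comparison with vehicle-exposed cultures.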

[16] = NCI Yeast Anticancer Drug Screen. Data for the rad18 strain (AID 177); conditions: S. cerevisiae rad18 mutant growth inhibition, active compounds read high
How it was run: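 A genetically defined yeast mutant impaired in DNA damage repair was treated with test compounds, then its growth was measured against cultures receiving vehicle alone.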

[17] = at 5.0 µM (retest, dose inferred, filed as 0.5)
[18] = at 50.0 µM (retest, dose inferred, filed as 5.0)

Measured: growth inhibition

CNCCCNc1c2ccccc2nc2cccc([N+](=O)[O-])c12
active: [1]; at 1.2 µM 83% | [1]; at 3.7 µM 85% | [1]; at 11.0 µM 90% | [1]; at 33.0 µM 94% | [1]; at 100.0 µM 96% | [2]; at 11.0 µM 77% | [2]; at 33.0 µM 92% | [2]; at 100.0 µM 97% | [3]; at 3.7 µM 89% | [3]; at 11.0 µM 96% | [3]; at 33.0 µM 97% | [3]; at 100.0 µM 98% | [4]; at 11.0 µM 72% | [4]; at 33.0 µM 94% | [4]; at 100.0 µM 97% | [5]; at 1.2 µM 73% | [5]; at 3.7 µM 82% | [5]; [17] 77% | [5]; at 11.0 µM 91% | [5]; at 33.0 µM 93% | [5]; [18] 95% | [5]; at 50.0 µM 84.8% | [5]; at 100.0 µM 96% | [6]; at 3.7 µM 87% | [6]; [17] 89% | [6]; at 11.0 µM 92% | [6]; at 33.0 µM 95% | [6]; [18] 97% | [6]; at 50.0 µM 91% | [6]; at 100.0 µM 97% | [7]; at 1.2 µM 84% | [7]; at 3.7 µM 93% | [7]; at 11.0 µM 96% | [7]; at 33.0 µM 96% | [7]; at 100.0 µM 97% | [8]; [17] 87% | [8]; [18] 96% | [8]; at 50.0 µM 91.2% | [9]; at 11.0 µM 80% | [9]; at 33.0 µM 93% | [9]; at 100.0 µM 97% | [10]; [17] 77% | [10]; [18] 95% | [10]; at 50.0 µM 91.3% | [11]; at 11.0 µM 92% | [11]; at 33.0 µM 98% | [11]; [18] 96% | [11]; at 50.0 µM 85.8% | [11]; at 100.0 µM 99% | [12]; at 11.0 µM 86% | [12]; at 33.0 µM 97% | [12]; at 100.0 µM 99% | [13]; at 11.0 µM 72% | [13]; at 33.0 µM 94% | [13]; at 100.0 µM 97% | [14]; at 3.7 µM 84% | [14]; at 11.0 µM 92% | [14]; at 33.0 µM 92% | [14]; at 100.0 µM 95% | [15]; [17] 88% | [15]; [18] 96% | [15]; at 50.0 µM 85.3% | [16]; at 1.2 µM 92% | [16]; at 3.7 µM 95% | [16]; at 11.0 µM 93% | [16]; at 33.0 µM 95% | [16]; at 100.0 µM 96%
inactive: [2]; at 1.2 µM 2% | [2]; at 3.7 µM 28% | [3]; at 1.2 µM 43% | [4]; at 1.2 µM 18% | [4]; at 3.7 µM 42% | [6]; at 1.2 µM 41% | [9]; at 1.2 µM -1% | [9]; at 3.7 µM 28% | [11]; at 1.2 µM -12% | [11]; at 3.7 µM 38% | [11]; [17] 21% | [12]; at 1.2 µM 2% | [12]; at 3.7 µM 23% | [13]; at 1.2 µM 18% | [13]; at 3.7 µM 42% | [14]; at 1.2 µM 67%
